Bioassay records: PubChem BioAssay, National Center for Advancing Translational Sciences (NCATS)
MARV entry inh: blocks Marburg virus binding to or entry into cells; Marburg virus pseudotyped entry inhibition, cell reporter; actives 1.8% (n = 300,000); AID 540276; Potency, µM (top dose mostly 37.8 µM), inactives show at the top dose activity change, negative = inhibition, hits mostly inhibitors; calls by dose curve; tested in HEK293 cells
VACV mCherry inh: inhibitors of vaccinia virus infection (mCherry reporter signal); Vaccinia virus mCherry reporter infection, fluorescence; actives 0.63% (n = 310,000); AID 720579; Potency, µM (doses to about 36.5 µM), inactives show top-dose activity change, negative = inhibition, most hits filed as inhibitors; calls by dose curve; tested in A549 cells; further: nearly all actives have a fitted effect of over 35% in size
Lassa entry inh: Lassa virus entry inhibition | Lassa virus pseudotype entry inhibition, cell reporter | Potency, µM (top dose mostly 37.9 µM), inactives show at the highest dose activity change, negative = inhibition, usual class: inhibitors | actives 1.2% (n = 300,000) | AID 540256; calls by dose curve; tested in HEK293 cells; further: nearly all actives have a fitted effect of over 50% in size
FMDV inh: antivirals against foot and mouth disease virus. FMDV antiviral cell-based qHTS. Potency, µM (titrated, usually from 57.9 µM), for the others: at the top dose activity change, negative = inhibition, actives largely listed as inhibitors. actives 1.2% (n = 410,000); calls by dose curve; tested in HEK293T cells; further: read-out not given here; nearly all actives have a fitted effect of over 45% in size
Vaccinia Venus: vaccinia inhibition (Venus reporter) | Vaccinia virus Venus reporter expression, fluorescence | Potency, µM (doses to about 36.5 µM), for inactives: at the highest dose activity change, negative = inhibition, most hits filed as inhibitors | actives 0.46% (n = 330,000); calls by dose curve; tested in A549 cells; further: nearly all actives have a fitted effect of over 30% in size
Starred values were filed as active, the others as inactive; i = inactive; ? = inconclusive; / = no result shown; ! = a repeat was not active; [ ] = another dose, or the depositor's remark. A selection: hits, their analogues and other compounds. The true share with any hit is near 3.2%. On the % scale 0 is the no-effect control and ±100 the full control effect; potency means the concentration at half of the fitted maximal effect.

SMILES	MARV entry inh	VACV mCherry inh	Lassa entry inh	FMDV inh	Vaccinia Venus
Cc1cc2nc(-c3ccc(F)cc3)c(Cc3cccc(Cl)c3)n2c(C)c1Br	/	6%	/	-5%	-4%
COc1ccc(OC)c(NC(=O)c2cccc(NC(=O)c3ccco3)c2)c1	/	-11%	/	?	-18%
CCCC(=O)Nc1nc(-c2ccccc2)ns1	?	-3%	21µM*	17%	-15%
CCOC(=O)C(C(=O)OCC)C(Nc1ccc(Br)cc1)c1ccccc1 (stereo not given)	-13%	/	17%	13µM*	/
CNC(=O)N(O)C1N(/N=C/c2c(F)cccc2Cl)C(=S)SC1(C)C (stereo not given)	/	/	/	14%	/
C/C=C(\C)C(=O)NCCN1C2=NC[C@H](Cc3ccccc3)N2C[C@@H]1Cc1ccc(OC)cc1	/	-32%	/	-11%	-13%
CC(C)(C)SCCNC(=O)c1ccccc1	-4%	/	?	19%	?
Cc1ccc(-c2nc3cc(Br)cnc3nc2-c2ccc(C)cc2)cc1	3.2µM*	1%	?	?	2%
Cc1c(C(=O)NCc2ccc(Cl)c(Cl)c2)sc(=O)n1Cc1ccc(C(=O)N(C)C)cc1	/	12%	/	?	-13%
CCc1ccc(S(=O)(=O)/N=C2\C=C(NS(=O)(=O)c3ccccc3)C(=O)c3ccccc32)cc1	/	/	/	71%	/
CC[N+](C)(C)CC/C=C1/c2ccccc2Sc2ccc(Cl)cc21	-20%[14.2 µM]	i	8%	-8%	-5%
CN1CCC(OC(c2ccccc2)c2ccccc2)CC1	?	i	?	0%	-9%
CN1CCN(c2ccc(C(=O)c3ccc(Br)cc3)cc2[N+](=O)[O-])CC1	7.9µM*	-18%	16%	?	-19%
CCOc1ccc(-n2c(SCc3cc(=O)oc4cc(C)ccc34)nnc2-c2cccnc2)cc1	-1%	-26%	-10%	10%	-19%
O=C1Nc2ccc(C(=O)c3ccco3)cc2/C1=C/c1cc(Cl)c(O)c(Cl)c1	/	/	3.1µM*	/	/
CC(=O)c1ccc(N/N=C(/C(N)=O)C2=NC(C)(C)Cc3ccccc32)cc1	3.3µM*	?	2.9µM*	0%	?
CCCc1nc2ccccc2c(=O)n1CCc1ccccc1	?	-24%	2.5µM*	?	-23%
C=CC[C@@H](CC(=O)N(CCO)Cc1ccccc1)C(=O)N[C@H](COC(=O)[C@H](CC=C)CC(=O)OC(C)(C)C)Cc1c[nH]c2ccccc12	/	?	/	-6%	-24%
CCCCNc1c(-c2ccc(OC)c(SC(C)CC)c2)nc2cc(C)ccn12 (stereo not given)	/	25µM*	/	28µM*	?
CCNC(=O)C[C@@H]1CC[C@@H]2NC[C@@H](O)COC[C@H]2O1	/	-9%	/	-14%	-12%
Oc1ccc(Br)cc1/C=N/Nc1ncc(-c2ccccc2)cn1	-33%	i	-25%	-14%	7%
CCOC(=O)C1(Cc2cccc(OC)c2)CCN(C/C=C/c2ccccc2)CC1	7.9µM*	-24%	?	?	-22%
O=C(N/N=C\C=C\c1ccc([N+](=O)[O-])o1)c1cccs1	?	10µM*	?	2%	?
Nc1nc(CSc2nnnn2-c2ccccc2)nc(N2CCCc3ccccc32)n1	?	?	?	28µM*	-28%
CCc1ccccc1Nc1nc(N)nc(COC(=O)CCC(=O)c2ccc(F)cc2)n1	?	-12%	10µM*	6%	5%
SMILES	MARV entry inh	VACV mCherry inh	Lassa entry inh	FMDV inh	Vaccinia Venus
CCc1nc(N=Nc2c(O)[nH]c3ccccc23)c2c3c(sc2n1)CCC3	-13%	16µM*	-1%	9%	10µM*
Cc1nc2c(o1)CCc1ccccc1[C@H]2O	11%	/	/	/	/
Cc1ccc(-c2cc(C(F)F)nc(S(C)(=O)=O)n2)cc1	?	-1%	?	32µM*	-4%
N=c1ccn2c(n1)OC1C(O)C(CO)OC12 (stereo not given)	/	28µM*	/	3%	?
Nc1cc(=O)[nH]c(=S)[nH]1	/	-6%	/	/	-2%
CCOC(=O)c1cnc(S[C@@H]2CC(=O)N(c3cccc(OC)c3)C2=O)nc1N	13%	/	/	/	/
COc1cc(CN2CCC3(CCC(CNC(=O)c4ccco4)O3)CC2)cc(OC)c1 (stereo not given)	/	-14%	/	-9%	-14%
C[C@H](C[C@H](O)[C@H]1OC1(C)C)C1=C2C[C@H](O)C3[C@@]4(C)CCC(=O)C(C)(C)C4CC[C@]3(C)[C@@]2(C)CC1 (stereo not given in full)	/	-7%	/	?	?
Cn1c(-c2ccncc2)nc2cc(C(=O)N3CCCC3c3nccs3)cc(NC(=O)C3CCC3)c21 (stereo not given)	/	-9%	/	-5%	3%
C[C@@H](C[C@@H](O)[C@H](O)C(C)(C)O)[C@@H]1CC[C@]2(C)C3=CC[C@H]4C(C)(C)C(=O)CC[C@]4(C)[C@H]3CC[C@@]12C	-16%	?	-14%	?	11µM*
CCCC(=O)N/C(N)=N/c1nc(C)c2cc(C)ccc2n1	-18%[46.1 µM]	2.2µM*	?	15%	?
O=C(C1CC1)N1CCc2cc(S(=O)(=O)N3CCN(c4ccccc4)CC3)ccc21	/	/	/	-29%	/
COc1ccccc1NS(=O)(=O)c1cccc(NC(=O)NCCCl)c1	/	-9%	/	8%	-4%
COc1ccccc1NC(=O)CSc1nc2n[nH]c(C)c2c(=N)n1-c1ccccc1Cl	15µM*	/	?	?	/
Cc1cc(C)c2c(CN(C)Cc3ccccc3)cc(=O)oc2c1	/	31%	10µM*	53%	0%
O=C1NC(c2cccc3ccccc23)Nc2ccc(Cl)cc21 (stereo not given)	?	?	?	0%	11µM*
CCOC(=O)C1(Cc2cccc(OC)c2)CCN(C/C=C/c2ccc(OC)cc2)CC1	?	-21%	?	14µM*	-13%
O=C(CN1CCCc2ccccc21)N/N=C/c1c(O)ccc2ccccc12	?	11µM*	?	?	?
CNc1ccc2nc3ccccc3[n+](C)c2c1	/	137%	/	-17%	367%
Cc1ccc(-c2csc(NC(=O)CSc3nnc4c(n3)[nH]c3ccccc34)n2)cc1	?	?	3.2µM*	?	?
Cc1ccccc1CN(C)CCS(=O)(=O)c1cc(Cl)ccc1Cl	-25%[46.1 µM]	5µM*	14%[46.1 µM]	-16%	?
CC(C)(C)C(=O)Nc1cc2nn(-c3ccccc3)nc2cc1Cl	0.41µM*	-10%	1.5µM*	50µM*	-7%
COc1ccc(-c2cc(-c3cc(C)ccc3O)[nH]n2)cc1	?	8.9µM*	?	14%	?
Cc1ccc2oc(=O)c3cnn(CC(=O)N4CCN(c5ccc(F)cc5)CC4)c3c2c1	13%[46.1 µM]	7%	11%[46.1 µM]	-14%	-5%
CCC(C)Sc1ccc(-c2nc3ccc(C)cn3c2NCc2ccccc2)cc1OC (stereo not given)	/	?	/	35µM*	13µM*
COc1ccc(OC)c(N(CC(=O)Nc2cccnc2)S(=O)(=O)c2ccc(OC)c(OC)c2)c1	2.8µM*!	/	-1%	-22%	-8%
CCOC(=O)c1ccc(NC(=O)c2ccc3c(c2)C(=O)N(Cc2cccnc2)C3=O)cc1	/	/	/	18µM*	/
